Data from PubChem BioAssay (EPA / NIEHS).
“And” between values parts separate entries of the source, which are not always exact repeats. Identical values can stand only once. Records with an inconclusive call do not appear. The source made the active and inactive calls. The calls were made as follows, unless noted: active = hit-call score of the fitted dose curve at least 0.9, where 1 is the maximum; inactive = score below 0.9.

Legend:
[1] = TAMU_PeakParms_SingleDonor1434_Chronotropy: Texas A&M University (TAMU) 1.5-hr Human Induced Pluripotent Stem Cell (iPSC)-derived Cardiomyocytes Calcium (Ca+2) Flux Assay for Cardiotoxicity: Chronotropy (changes in peak frequency) (AID 2284217); conditions: actives raise or lower the signal
Outline: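 Using fluorescent Ca2+ flux, average beats per second are measured in human iPSC-derived cardiomyocytes treated 90 min (0.5% DMSO vehicle, 0.2–100 uM). Non-beating data points are removed; activity is modeled in both directions relative to DMSO controls.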

[2] = IUF_NPC1b_proliferation_BrdU_72hr: Leibniz Research Institute for Environmental Medicine (IUF) 72-hour Neural Progenitor Cell Bromodeoxyuridine (BrdU) Proliferation Assay (NPC1b) (AID 2284207)
Outline: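 Proliferation of primary human neural progenitor cells: 72 h compound treatment at 37C, 5% CO2, pH 7.2-7.6, in EGF/FGF-containing medium. Readout is BrdU uptake (last 16 h) by chemiluminescent ELISA, normalised to DMSO.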

[3] = IUF_NPC1a_proliferation_area_72hr: Leibniz Research Institute for Environmental Medicine (IUF) 72-hour Neural Progenitor Cell Proliferation Area Assay (NPC1a) (AID 2284208)
Outline: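 Proliferation is scored as sphere area gain in primary human fetal neural progenitors treated for 72 h in EGF/FGF-containing medium. Viability, LDH and BrdU readouts come from the same wells.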

[4] = IUF_NPC1_viability_72hr: Viability Assessment at 72 hours in the Leibniz Research Institute for Environmental Medicine (IUF) Neural Progenitor Cell Proliferation Assay (NPC1) (AID 2284209)
Outline: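 Human fetal-cortex neural progenitor spheres (0.25–0.35 mm, one per well) grown in EGF/FGF proliferation medium at 37C, pH 7.2-7.6, exposed 72 h without renewal; viability read as alamar blue resazurin-to-resorufin fluorescence relative to DMSO.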

[5] = CCTE_Mundy_HCI_Cortical_Synap_Neur_Matur_NeuriteSpotCountPerNeuriteLength: CCTE's Synaptogenesis and Neurite Maturation Assay in rat cortical cells for Neurite Spot Count per Neurite Length, Mundy Lab (AID 2284210)
Outline: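 Primary rat cortical neurons, compound exposure DIV 7–12, 288.33 h endpoint. Hoechst, anti-MAP2 and anti-synaptophysin labelling; neurite-associated puncta per neurite length scored by automated imaging relative to DMSO controls.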

[6] = CCTE_Mundy_HCI_Cortical_Synap_Neur_Matur_BPCount: CCTE's Synaptogenesis and Neurite Maturation Assay in rat cortical cells for Branch Point Count, Mundy Lab (AID 2284211)
Outline: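 Branch point number is quantified by automated imaging of fluorescently labelled neurites and synapses in rat primary cortical neurons exposed from DIV 7 to DIV 12. Activity is analysed relative to DMSO negative control.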

[7] = CCTE_Mundy_HCI_Cortical_NOG_NeuriteCount: CCTE's Neurite Outgrowth Assay in rat cortical cells for Neurite Count, Mundy Lab (AID 2284212);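 also: cells fixed about two days after chemical exposure began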
Outline: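 Neurite number per cell from high-content imaging of betaIII-tubulin immunostaining, with Hoechst nuclear counterstain.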

[8] = CCTE_Mundy_HCI_Cortical_NOG_NeuriteLength: CCTE's Neurite Outgrowth Assay in rat cortical cells for Neurite Length, Mundy Lab (AID 2284213);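 as to AC50: neurites imaged about 48 to 50 h after chemical exposure began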
Outline: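 Neurite length was read by high-content imaging of βIII-tubulin-labelled neurites in rat primary cortical cultures. Activity was fitted relative to DMSO.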

[9] = CCTE_Mundy_HCI_Cortical_Synap_Neur_Matur_NeuriteLength: CCTE's Synaptogenesis and Neurite Maturation Assay in rat cortical cells for Neurite Length, Mundy Lab (AID 2284214)
Outline: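 Rat primary cortical cells were plated, treated with AraC at DIV 5 to arrest glial growth, then chemical-dosed with media change at DIV 7 through DIV 12. Fixed cells stained for MAP2, synaptophysin and Hoechst; neurite length quantified by high-content imaging.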

[10] = CCTE_Mundy_HCI_Cortical_Synap_Neur_Matur_SynapseCount: CCTE's Synaptogenesis and Neurite Maturation Assay in rat cortical cells for Synapse Count, Mundy Lab (AID 2284218)
Outline: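 Rat primary cortical cells in 96-well plates received AraC at DIV 5 and were dosed with chemicals at DIV 7 with media change, through DIV 12 (288.33 h). Synapses per neuron counted by high-content imaging of MAP2/synaptophysin/Hoechst staining, versus DMSO baseline.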

[11] = CCTE_Mundy_HCI_Cortical_Synap_Neur_Matur_NeuriteCount: CCTE's Synaptogenesis and Neurite Maturation Assay in rat cortical cells for Neurite Count, Mundy Lab (AID 2284222)
Outline: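 In this multiplexed morphology readout, rat primary cortical neurons are fixed at DIV 12 following dosing at DIV 7 and stained for MAP2, synaptophysin and nuclei. High-content image analysis yields neurite count.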

[12] = CCTE_Mundy_HCI_hN2_NOG_NeuriteCount: CCTE's Neurite Outgrowth Assay in human hN2 cells for Neurite Count, Mundy Lab (AID 2284219; active = hit-call score of the fitted dose curve at least 0.9, where 1 is the maximum)
Outline: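 In this morphology assay, hNP1-derived neurons received test chemical 2 h post-plating and were fixed two days later in warm paraformaldehyde/sucrose containing Hoechst 33342. Neurites, labelled by rabbit anti-βIII-tubulin (1:800) and Alexa Fluor-488 (1:500), were counted automatically.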

[13] = CCTE_Mundy_HCI_hN2_NOG_NeuriteLength: CCTE's Neurite Outgrowth Assay in human hN2 cells for Neurite Length, Mundy Lab (AID 2284220; active = hit-call score of the fitted dose curve at least 0.9, where 1 is the maximum)
Outline: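 Plate hNP1-derived neurons, then add chemical 2 h later as a 1/10 dilution. Stain with anti-βIII-tubulin then Alexa Fluor-488 secondary, and image automatically to measure neurite length.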

[14] = CCTE_Mundy_HCI_hN2_NOG_NeuronCount: CCTE's Neurite Outgrowth Assay in human hN2 cells for Neuron Count, Mundy Lab (AID 2284221; active = hit-call score of the fitted dose curve at least 0.9, where 1 is the maximum)
Outline: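 Read-out is the number of betaIII-tubulin-positive neurons imaged by automated high-content analysis, with DMSO as negative control.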

[15] = CCTE_Mundy_HCI_hNP1_Pro_ResponderAvgInten: CCTE's Proliferation Assay in human neuroprogenitor cells, Mundy Lab (AID 2284224; active = hit-call score of the fitted dose curve at least 0.9, where 1 is the maximum;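 also: human neural progenitor cells hNP1 derived from WA09 embryonic stem cells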)
Outline: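 Proliferation was scored as BrdU labelling intensity in human neural progenitors derived from WA09 embryonic cells, measured 26.25 hours after chemical dosing. Activity was fitted relative to DMSO.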

[16] = UKN4_HCS_LUHMES_neurite_outgrowth: University of Konstanz (UKN) Leist Lab Neurite Outgrowth Assay in human LUHMES cells (UKN4) (AID 2284206); conditions: actives raise or lower the signal
Outline: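 LUHMES neuronal precursors differentiated 2 days, replated without cAMP/GDNF, then exposed to chemicals for 24 h. Neurite area imaged by high-content microscopy after calcein-AM staining; Hoechst H-33342 marks viability. Bidirectional fit versus DMSO.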

[17] = BSK_BT_PBMCCytotoxicity: PBMC Cytotoxicity Assessment in the BioMAP Diversity Plus: BT Assay (AID 2284225); conditions: primary human B cells with PBMC;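 also: PBMC viability measured by Alamar Blue dye reduction fluorescence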
Outline: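 75,000 cells/well; cpd 1 h → SEB + TSST-1 (20 ng/mL final each) → 90 h → Alamar Blue 6 h → fluor. 546/580 nm. DMSO = neg. control/baseline.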

[18] = read-out: Secreted IgG (sIgG), gene 3500; test: BSK_BT_sIgG: BioMAP Diversity Plus: BT Assay for Secreted IgG (sIgG) Biomarker Activity (AID 2284226); conditions: primary human B cells with PBMC
Outline: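 B cells co-cultured with PBMC were dosed with chemical and secreted IgG quantified by ELISA at 24 h. Activity was fitted in the positive direction relative to DMSO as negative control and baseline.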

[19] = BSK_BT_Bcell_Proliferation: Viability Assessment in the BioMAP Diversity Plus: BT Assay for B cell Proliferation (AID 2284227); conditions: primary human B cells with PBMC
Outline: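 Using a human primary B cell–PBMC co-culture, the assay measures total protein by sulforhodamine B absorbance as a gauge of proliferation after 72 h. Analysis followed the positive fitting direction with DMSO as baseline.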

[20] = read-out: Interleukin 6 (IL6), IL6 (gene 3569); test: BSK_BT_xIL6: BioMAP Diversity Plus: BT Assay for Interleukin 6 (IL6) Biomarker Activity (AID 2284228); conditions: primary human B cells with PBMC
Outline: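 Chemical added to human B cell/PBMC co-culture → 24 h → supernatant IL-6 by Luminex xMAP → fit vs DMSO baseline, upward direction.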

Measured: AC50

ClC1=C(Cl)[C@]2(Cl)[C@H]3[C@H]([C@@H]4C=C[C@H]3C4)[C@@]1(Cl)C2(Cl)Cl
inactive: [1]

[O-][Cl+]O
inactive: [3] | [4] | [5] | [6] | [7] | [8] | [9] | [10] | [11]
active: [2] 2.18 µM

COP(=S)(OC)SCN1C(=O)c2ccccc2C1=O
active: [2] 0.499 µM | [12] 33.5 µM | [13] 31.1 µM | [14] 23.1 µM
not listed: [1] | [16] | [17] | [18] | [19] | [20]
inactive: all other assays above

CC(C)COC(=O)c1ccccc1C(=O)OCC(C)C
inactive: [2] | [3] | [4] | [7] | [8] | [15]
active: [5] 87.9 µM | [6] 76.7 µM | [9] 80.2 µM | [10] 79.6 µM | [11] 88.7 µM

ClC1=C(Cl)C2(Cl)C3C(Cl)C=CC3C1(Cl)C2(Cl)Cl (configuration not stated)
inactive: [5] | [1]
active: [6] 13.3 µM | [7] 17.6 µM | [8] 22.5 µM | [9] 13.4 µM | [10] 10.6 µM | [12] 5 µM | [13] 4.18 µM | [14] 2.86 µM | [11] 14.9 µM | [15] 13.4 µM

O=P(OCCCl)(OCCCl)OCCCl
inactive: [2] | [3] | [4] | [1]

C1=Cc2cccc3cccc1c23
active: [1] 50 µM

COC(=O)Nc1nc2ccccc2[nH]1
inactive: [3] | [4] | [5] | [7] | [10] | [11] | [15]
active: [2] 18.4 µM | [6] 4.14 µM | [8] 12.5 µM | [9] 4.05 µM

CCCCOC(=O)c1ccccc1C(=O)OCc1ccccc1
active: [2] 82 µM | [6] 10 µM
inactive: [3] | [4] | [5] | [7] | [8] | [9] | [10] | [11] | [15]

CCCCCCCCn1sccc1=O
inactive: [1]

CNC(=O)Oc1cccc2c1OC(C)(C)C2
inactive: [2] | [3] | [4] | [5] | [6] | [7] | [8] | [9] | [10] | [11]

CCC[CH2][Sn]([Cl])([CH2]CCC)[CH2]CCC
active: [16] 0.119 µM | [2] 0.112 µM | [3] 0.673 µM | [4] 0.535 µM | [5] 0.0375 µM | [6] 0.0481 µM | [7] 0.112 µM | [8] 0.0882 µM | [9] 0.0468 µM | [10] 0.0569 µM | [15] 0.188 µM
inactive: [11]

CC(C)(C)C(O)(CCc1ccc(Cl)cc1)Cn1cncn1 (configuration not stated)
active: [4] 0.439 µM | [6] 11.2 µM | [9] 10.2 µM
not listed: [12] | [14] | [16] | [17] | [18] | [19] | [20]
inactive: all other assays above

OCCOCCO
not listed: [1] | [16] | [17] | [18] | [19] | [20]
inactive: all other assays above

CN(C)[C@@H]1C(=O)C(C(N)=O)=C(O)[C@@]2(O)C(=O)C3=C(O)c4c(O)cccc4[C@@](C)(O)[C@H]3C[C@@H]12
active: [6] 0.474 µM
inactive: [5] | [7] | [8] | [9] | [10] | [11]

CCNS(=O)(=O)C(F)(F)C(F)(F)C(F)(F)C(F)(F)C(F)(F)C(F)(F)C(F)(F)C(F)(F)F
inactive: [17] | [19] | [20]
active: [18] 22.5 µM and 30 µM

Clc1ccc(C(c2ccc(Cl)cc2)C(Cl)(Cl)Cl)cc1
inactive: [1]

Nc1cc(Cl)cc(C(=O)O)c1Cl
inactive: [5] | [6] | [7] | [8] | [9] | [10] | [12] | [13] | [14] | [11]
